Experimental data taken from PubChem BioAssay AID504466 (National Center for Advancing Translational Sciences (NCATS), 2011).
The campaign covered roughly 330,000 compounds. About 4,200 (1.3%) were called active. Another 6% or so got no clear call; they are omitted. This is one part of a sample in which actives are shown more often than they occur. Calls come from the whole dose curve; as a rule, active = well fitted activation curve with a large enough effect; inconclusive = small, poorly fitted or top-dose-only effect; inactive = no such curve, though single readings can be large or run the other way.

Assay: qHTS screen for small molecules that induce genotoxicity in human embryonic kidney (HEK293T) cells expressing luciferase-tagged ELG1; note: nearly all actives have a fitted effect of over 60% in size; for activity change, positive = activation: % of control where 0% means no effect
Settings: HEK293T ELG1-luciferase reporter, luminescence, 16 h; series mostly up to 46 µM; activity change, positive = activation: at the top concentration
In short: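 HEK293T cells expressing luciferase-tagged ELG1 were treated with compound or DMSO for 16 hr at 37°C. Luciferase activity was then read after 30 min with ONE-Glo at room temperature; rising signal flags genetic stress.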
Potency is the fitted concentration of half-maximal effect.

| SMILES | activity change, positive = activation | Potency |
| --- | --- | --- |
| N#C/C(=C1/CCCN1)c1ccccn1 | -2.36% (inactive) |  |
| COc1cccc(-n2c(=S)[nH]c3c(oc4ccccc43)c2=O)c1 | 11.3% (inactive) |  |
| O=C(COc1ccc2oc3c(c2c1)CCCC3)Nc1ccccn1 |  | 16.4 µM (active) |
| CCOC(=O)c1cnc(SCc2nc(N)nc(Nc3ccc(OC)cc3)n2)nc1N | 4.89% (inactive) |  |
| CN1CCN(c2ccc(NC(=O)c3cc(Cl)c4c(c3)OCCO4)cc2)CC1 | 9.93% (inactive) |  |
| Cc1noc(C)c1NC(=O)Nc1ccc2c(c1)C(=O)N([C@H](C)CO)C[C@H](C)[C@@H](CN(C)S(=O)(=O)c1cn(C)cn1)O2 | 2.22% (inactive) |  |
| Cc1ccccc1OCC(=O)Nc1nc(C)c(C(=O)N(C)C)s1 | -0.0756% (inactive) |  |
| O=C(c1cc(-c2ccc(O)cc2)on1)N1CCCc2ccccc21 | 12.3% (inactive) |  |
| CCN1C(=O)c2cccc3c(N)ccc1c23 |  | 20.6 µM (active) |
| O=C(CSc1nnc(-c2ccncc2)o1)Nc1cccc(Cl)c1 | 14.8% (inactive) |  |
| CCOc1ncccc1C(=O)Nc1ccc2c(c1)OCCO2 | 9.61% (inactive) |  |
| O=C(C[C@@H]1C/C=C\CCC(=O)OC[C@@H]2CCCN2C1=O)NCCO | 3.18% (inactive) |  |
| CC(=NNC(=O)c1ccc2nc[nH]c2c1)c1ccc(Br)cc1 | 2.04% (inactive) |  |
| CCOc1ccccc1Nc1nnc(SCC(=O)NCC2CCCO2)s1 (centres undefined) | -2.62% (inactive) |  |
| C=CCC[C@@H](Cc1ccc(F)cc1)C(=O)OC[C@H](Cc1c[nH]c2ccccc12)NC(=O)[C@@H](CC=C)CC(=O)N(CCO)Cc1ccccc1 | -11% (inactive) |  |
| Cc1nn(C)cc1/C=N/NC(=O)c1sc2ccccc2c1Cl | 3.94% (inactive) |  |
| COc1cc(C=NNC(=O)c2cccnc2)ccc1OC(=O)c1ccccc1F | 0.184% (inactive) |  |
| O=C1COc2ccc(C(=O)COC(=O)CCOc3ccccc3)cc2N1 | -1.34% (inactive) |  |
| Cc1ccc(C(=O)Nc2ccc3c(c2)OCCO3)cc1S(=O)(=O)N1CCOCC1 | 10.5% (inactive) |  |
| COc1ccc(-c2csc(NC(=O)COC(=O)Cc3ccc(Cl)cc3Cl)n2)cc1 |  | 23.1 µM (active) |
| COc1cccc(-c2ccc3c(c2)S(=O)(=O)c2cccc(C(=O)O)c2C3=O)c1OC | 2.09% (inactive) |  |
| CCCN(C(=O)CSc1nnc(N)s1)c1c(N)n(Cc2ccccc2)c(=O)[nH]c1=O | -2% (inactive) |  |
| O=C(NCCOc1ccccc1)c1ccccc1 |  | 1.64 µM (active) |
| O=C(COC(=O)CN1C(=O)C2CCCCC2C1=O)Nc1ccc(F)c(F)c1F (centres undefined) | 1.33% (inactive) |  |
